# According to PubChem BioAssay (NCATS):
# Inconclusive results are not listed. Calls of active or inactive are those of the source. Unless noted, the call rests on the fitted dose curve; in most records, active means well fitted inhibition curve with a large enough effect; inconclusive means small, poorly fitted or top-dose-only effect; inactive means no such curve, though single readings can be large or run the other way.
# System: not listed separately
# Assay: NS1 protein of Zika virus - qHTS assay to identify small molecule inhibitors in human HEK 293 cells (AID 1347053);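 further: plate controls were infected untreated cells for no effect and uninfected cells for full effect; nearly all actives have a fitted effect of over 55% in size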
# Details: HEK293 ZIKV MR766 infection, NS1 TR-FRET, 24 h; series mostly up to 46.1 µM; activity change, negative = inhibition: at the top concentration
# Summary of the method: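 HEK 293 cells pretreated with compound for 1 h, then infected with ZIKV MR766 (MOI 0.5) for 24 h at 37 C. NS1 detected by TR-FRET with two anti-NS1 antibodies; normalized to uninfected (0%) and infected (100%) wells.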
row,Compound,"activity change, negative = inhibition"
1,COc1ccc(C(=O)NCc2cccnc2)cc1C(=O)NCc1cccnc1,1.86% (inactive)
2,O=c1cc(-c2ccccc2F)[nH]c2cc3c(cc12)OCO3,16.7% (inactive)
3,CNC(=O)c1cc2c(cn1)[nH]c1ccccc12,2.71% (inactive)
4,N[C@@H](Cc1ccc(F)cc1)C(=O)O,-9.12% (inactive)
5,N=C(N)c1ccc(OCCCCCOc2ccc(C(=N)N)cc2)cc1 (tested in a mixture with another compound),25.6% (inactive)
6,O=C(c1ccc2c(c1)OCCO2)N1CCCCC1,6.7% (inactive)
7,NCC(O)(CS(=O)(=O)O)c1ccc(Cl)cc1 (stereo unspecified),-2.08% (inactive)
8,CC(C)[C@@H]1CC[C@@H](C)C[C@@H]1P(=O)(c1ccccc1)c1ccccc1,5.98% (inactive)
9,Clc1nccc2c1ccc1ccccc12,0.319% (inactive)
10,O=C(O)C1CCNCC1,-0.71% (inactive)
11,CC(N)=O,-0.377% (inactive)
12,CC(=O)C(C)=O,-0.555% (inactive)
13,O=C(O)/C=C/c1cnc[nH]1,-4.32% (inactive)
14,NC1(C(=O)O)CCc2cc(C(=O)O)ccc21 (stereo unspecified),-9.9% (inactive)
15,Oc1ccc(Cn2cc[nH]c2=S)cc1,-17.4% (inactive)
16,NC1CONC1=O (stereo unspecified),-22% (inactive)
17,NC(=O)CNCCC(c1ccccc1)c1ccccc1,-23.9% (inactive)
18,O=C(O)c1ccccc1Nc1cccc(OCc2ccc3ccccc3n2)c1,5.32% (inactive)

# Target: Tyrosine-protein phosphatase non-receptor type substrate 1 (Homo sapiens) + Leukocyte surface antigen CD47 (Homo sapiens) (UniProt P78324+Q08722)
# Sequence (P78324 whole entry, looked up): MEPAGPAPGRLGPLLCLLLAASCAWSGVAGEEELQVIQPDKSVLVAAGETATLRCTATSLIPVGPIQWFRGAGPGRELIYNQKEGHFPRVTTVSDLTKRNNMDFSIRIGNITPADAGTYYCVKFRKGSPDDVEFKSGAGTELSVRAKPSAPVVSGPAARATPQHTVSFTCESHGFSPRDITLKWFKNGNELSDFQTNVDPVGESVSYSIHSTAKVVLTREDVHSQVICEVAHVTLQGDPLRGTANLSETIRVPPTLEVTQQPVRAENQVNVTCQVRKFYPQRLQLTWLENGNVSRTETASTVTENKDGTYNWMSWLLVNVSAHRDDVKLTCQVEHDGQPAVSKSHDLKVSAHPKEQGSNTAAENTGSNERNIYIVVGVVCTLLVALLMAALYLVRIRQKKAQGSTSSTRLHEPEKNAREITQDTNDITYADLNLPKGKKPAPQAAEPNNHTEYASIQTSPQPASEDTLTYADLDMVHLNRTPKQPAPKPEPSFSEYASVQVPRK
# Sequence (Q08722 whole entry, looked up): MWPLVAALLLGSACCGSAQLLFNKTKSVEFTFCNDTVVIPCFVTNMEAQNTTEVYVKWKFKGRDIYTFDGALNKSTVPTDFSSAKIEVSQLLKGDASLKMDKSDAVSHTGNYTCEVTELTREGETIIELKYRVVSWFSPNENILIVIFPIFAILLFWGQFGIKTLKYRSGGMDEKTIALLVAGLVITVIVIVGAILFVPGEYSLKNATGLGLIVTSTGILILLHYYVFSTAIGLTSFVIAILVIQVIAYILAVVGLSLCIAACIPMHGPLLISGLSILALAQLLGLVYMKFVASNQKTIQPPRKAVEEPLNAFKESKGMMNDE
# Assay: CD47-SIRPalpha protein protein interaction - LANCE assay qHTS validation (AID 1347057; active means well fitted curve in the direction sought with a large enough effect in the signal ratio, with a control signal flat, not every such curve was filed as active; the % refers to the signal ratio; further: 0% is about no effect)
# Details: Recombinant CD47-His / biotin-SIRPalpha, TR-FRET ratio; series mostly up to 38.3 µM; activity change, negative = inhibition: at the top concentration
# Summary of the method: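 First, His-tagged CD47 and Eu-labelled anti-His antibody met the compound for 30 min; next, site-specifically biotinylated SIRPalpha was added for 30 min; finally streptavidin-APC was added before reading the TR-FRET ratio.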
row,Compound,"activity change, negative = inhibition"
1,NCCC1CCCC(CCN)N1 (stereo unspecified),1.93% (inactive)
2,COc1ccc(CCn2nnnc2C2(c3ccc(C)cc3)CC2)cc1,0.22% (inactive)
3,O=c1[nH]c2cc(Cl)ccc2c(O)c1-c1ccc(Oc2ccccc2)cc1,-1.15% (inactive)
4,C=CC1(C)CC(=O)C2(O)C(C)(O1)C(OC(C)=O)C(O)C1C(C)(C)CCC(O)C12C (stereo unspecified),2.94% (inactive)
5,NCCCCN,1.19% (inactive)
6,CCCc1c(OCCCOc2ccc(OCC(=O)O)cc2)ccc(C(C)=O)c1O,0.353% (inactive)
7,C=CC[C@H](N)C(=O)O,1.67% (inactive)
8,Nc1ncnc2c1ncn2C1CCCC1,1.15% (inactive)
9,Cc1nc(N=Nc2ccc(C(=O)O)cc2)c(COP(=O)(O)O)c(C=O)c1O,0.396% (inactive)
10,COc1ccc2c(c1)c(CC(=O)O)c(C)n2C(=O)c1ccccc1,1.1% (inactive)
11,CCCOC(=O)c1c(-c2ccccc2)nc(CC)c(C(=O)SCC)c1CCC,-1.41% (inactive)
12,CCCCCCCCCCC(C)(C)C(=O)Nc1c(OC)cc(OC)cc1OC,0.879% (inactive)
13,CCCC[C@@]1(C2CCCC2)Cc2cc(OCC(=O)O)c(Cl)c(Cl)c2C1=O,-2.28% (inactive)
14,C/C(=C\c1ccc(C(=O)O)cc1)c1ccc2c(c1)C(C)(C)CCC2(C)C,-3.72% (inactive)
15,Nc1ncnc2c1nc(Br)n2C1OC2COP(=O)(O)O[C@@H]2C1O (stereo partly specified),0.0327% (inactive)
16,O=C(O)CCC/C=C\C[C@@H]1[C@@H](/C=C/[C@H](O)C2Cc3ccccc3C2)[C@@H](F)C[C@@H]1O,0.933% (inactive)
17,O=C(O)C1CN(CCCP(=O)(O)O)CCN1 (stereo unspecified),-0.278% (inactive)
18,N=C(N)c1ccccc1,3.81% (inactive)
19,Brc1c(Br)c(Br)c2[nH]cnc2c1Br,-0.134% (inactive)

row,Compound,"activity change, negative = inhibition"
1,Cc1nc2n(c(=O)c1CCN1CCC(c3noc4cc(F)ccc34)CC1)CCCC2O (stereo unspecified),0.339% (inactive)
2,COc1ccc(C(=O)NCc2cccnc2)cc1C(=O)NCc1cccnc1,1.58% (inactive)
3,O=c1cc(-c2ccccc2F)[nH]c2cc3c(cc12)OCO3,2.37% (inactive)
4,CNC(=O)c1cc2c(cn1)[nH]c1ccccc12,0.264% (inactive)
5,N[C@@H](Cc1ccc(F)cc1)C(=O)O,0.616% (inactive)
6,N=C(N)c1ccc(OCCCCCOc2ccc(C(=N)N)cc2)cc1 (tested in a mixture with another compound),-1.27% (inactive)
7,O=C(c1ccc2c(c1)OCCO2)N1CCCCC1,-0.0879% (inactive)
8,NCC(O)(CS(=O)(=O)O)c1ccc(Cl)cc1 (stereo unspecified),1.19% (inactive)
9,CC(C)[C@@H]1CC[C@@H](C)C[C@@H]1P(=O)(c1ccccc1)c1ccccc1,-0.308% (inactive)
10,Clc1nccc2c1ccc1ccccc12,-0.0622% (inactive)
11,O=C(O)C1CCNCC1,0% (inactive)
12,CC(N)=O,-0.264% (inactive)
13,CC(=O)C(C)=O,0.22% (inactive)
14,O=C(O)/C=C/c1cnc[nH]1,1.18% (inactive)
15,NC1(C(=O)O)CCc2cc(C(=O)O)ccc21 (stereo unspecified),1.93% (inactive)
16,Oc1ccc(Cn2cc[nH]c2=S)cc1,0.683% (inactive)
17,NC1CONC1=O (stereo unspecified),0.0391% (inactive)
18,NC(=O)CNCCC(c1ccccc1)c1ccccc1,0.616% (inactive)
19,O=C(O)c1ccccc1Nc1cccc(OCc2ccc3ccccc3n2)c1,3.89% (inactive)
